Only a selection was taken, and hits are over-represented in it overall.
Dicer processing: blocks human Dicer maturation of pre-miR-21 | hit rate 6% among 47,000 | z-score at 25 µM | Q9UPY3 | cat-ELCCA pre-miR-21 Dicer processing, chemiluminescence; active compounds read high; in the data active = z-score above about 3, passing the limit was not always enough;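 also: plate controls were vehicle for no effect and no enzyme for full effect; higher signal means more uncleaved substrate so more Dicer inhibition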
Target sequence (Q9UPY3 whole entry, looked up): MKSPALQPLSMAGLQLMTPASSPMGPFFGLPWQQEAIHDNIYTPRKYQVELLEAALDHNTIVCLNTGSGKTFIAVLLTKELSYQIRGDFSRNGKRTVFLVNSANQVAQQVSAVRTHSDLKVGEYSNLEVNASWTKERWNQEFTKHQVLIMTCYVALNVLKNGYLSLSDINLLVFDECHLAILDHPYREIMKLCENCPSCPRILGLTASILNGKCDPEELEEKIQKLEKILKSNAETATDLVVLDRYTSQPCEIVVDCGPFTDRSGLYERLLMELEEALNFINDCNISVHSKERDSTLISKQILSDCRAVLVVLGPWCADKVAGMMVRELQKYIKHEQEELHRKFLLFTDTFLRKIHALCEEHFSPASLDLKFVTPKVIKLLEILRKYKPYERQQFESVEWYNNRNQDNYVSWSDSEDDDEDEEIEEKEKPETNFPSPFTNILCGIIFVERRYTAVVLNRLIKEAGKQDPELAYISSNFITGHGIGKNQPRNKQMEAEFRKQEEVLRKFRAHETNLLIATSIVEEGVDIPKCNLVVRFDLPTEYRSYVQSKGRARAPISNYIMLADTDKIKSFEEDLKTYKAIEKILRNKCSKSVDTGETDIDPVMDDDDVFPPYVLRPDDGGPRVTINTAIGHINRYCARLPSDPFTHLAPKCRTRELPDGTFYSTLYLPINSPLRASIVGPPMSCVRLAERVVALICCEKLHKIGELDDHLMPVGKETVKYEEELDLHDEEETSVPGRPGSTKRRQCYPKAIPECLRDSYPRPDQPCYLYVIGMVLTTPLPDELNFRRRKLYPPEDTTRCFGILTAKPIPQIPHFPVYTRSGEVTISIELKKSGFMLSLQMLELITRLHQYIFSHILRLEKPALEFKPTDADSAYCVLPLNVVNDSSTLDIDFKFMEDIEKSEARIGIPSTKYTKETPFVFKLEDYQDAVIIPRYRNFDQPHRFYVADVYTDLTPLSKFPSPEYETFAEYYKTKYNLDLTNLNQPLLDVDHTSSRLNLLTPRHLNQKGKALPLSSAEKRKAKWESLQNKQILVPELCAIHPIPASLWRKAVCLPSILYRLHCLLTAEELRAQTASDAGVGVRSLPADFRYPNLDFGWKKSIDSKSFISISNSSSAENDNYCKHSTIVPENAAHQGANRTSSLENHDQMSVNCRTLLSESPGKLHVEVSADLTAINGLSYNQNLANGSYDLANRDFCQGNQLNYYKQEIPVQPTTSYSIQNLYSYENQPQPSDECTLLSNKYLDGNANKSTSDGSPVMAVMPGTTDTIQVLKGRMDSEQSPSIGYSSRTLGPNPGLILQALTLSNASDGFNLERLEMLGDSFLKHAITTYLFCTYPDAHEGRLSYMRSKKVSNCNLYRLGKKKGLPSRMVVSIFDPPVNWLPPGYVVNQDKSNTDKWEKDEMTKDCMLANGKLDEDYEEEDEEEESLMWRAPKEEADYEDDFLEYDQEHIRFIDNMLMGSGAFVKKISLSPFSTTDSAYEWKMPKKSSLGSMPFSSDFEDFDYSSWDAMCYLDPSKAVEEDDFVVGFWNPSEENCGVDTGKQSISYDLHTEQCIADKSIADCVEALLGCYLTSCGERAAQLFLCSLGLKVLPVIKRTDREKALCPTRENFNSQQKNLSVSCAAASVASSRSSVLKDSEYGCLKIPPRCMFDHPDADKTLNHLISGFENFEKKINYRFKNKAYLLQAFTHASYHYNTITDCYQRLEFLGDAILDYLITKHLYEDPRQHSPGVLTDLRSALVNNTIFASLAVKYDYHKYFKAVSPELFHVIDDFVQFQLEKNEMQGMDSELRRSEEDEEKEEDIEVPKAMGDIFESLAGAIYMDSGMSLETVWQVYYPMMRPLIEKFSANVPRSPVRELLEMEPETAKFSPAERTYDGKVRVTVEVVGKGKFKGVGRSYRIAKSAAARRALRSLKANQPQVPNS
Active calls of the source: *.

SMILES	Dicer processing
Nc1nc(SCc2ccc(Cl)cc2)n[nH]1	0.27
CCOC(=O)c1ccc2c(c1)C1C=CCC1C(c1ccc(F)cc1)N2 (centres undefined)	1.6
COc1ccc2c(c1)CCC/C2=N\NC(N)=S	6.02
CCOC(=O)NC(=S)c1ccc(OC)cc1	0.26
COc1ccc(-c2ocnc2C(=O)NCc2nn(-c3ccccc3)nc2C)cc1	-0.71
CCCc1ccc(OC)cc1NC(C)=O	-1.25
CCSc1nc2c(c(=O)n(C)c(=O)n2C)n1Cc1ccccc1C	-0.76
CC(C)n1cc(C(N)=S)c(=O)n(Cc2ccccc2)c1=O	-0.58
Cc1oc(C(C)(C)C)cc1C(=O)NCc1csc2ccc(Cl)cc12	-0.97
Cc1ccc(Cl)cc1NCN1C(=O)CNC1=S	13.1
COC(=O)c1sc(N2C(=O)c3oc4ccc(F)cc4c(=O)c3C2c2ccc(C)cc2)nc1C (centres undefined)	1.95
COc1ccc(C2c3c(oc4ccccc4c3=O)C(=O)N2c2ccccn2)cc1OC (centres undefined)	1.78
Cc1onc(-c2c(Cl)cccc2Cl)c1NC(=O)NN(C)C(=S)SCc1c(F)cccc1Cl	0.26
CC(C)(C)c1cc2nc(C(F)(F)F)cc(Sc3ccc(Cl)cc3)n2n1	-1.37
CCN[C@H]1C[C@H](C)S(=O)(=O)c2sc(S(N)(=O)=O)cc21	-0.27
CCCCCOc1ccc(C2C(C(=O)OC)=C(C)N=C3SCCC(=O)N32)cc1OC (centres undefined)	0.59
Cc1nc2c(s1)c(C)nn2-c1ccccc1	0.81
CCCCC1(COC(=O)Nc2cccc(Cl)c2)C(=O)N(c2ccccc2)N(c2ccccc2)C1=O	1.83
CCOC(=O)c1sc2nc(C)cc(C)c2c1NC(=O)Nc1cccc(Cl)c1	0.39
CCOc1ccc(/C(O)=C2\C(=O)C(=O)N(c3nnc(C)s3)C2c2ccc(OC)c(OC)c2)cc1 (centres undefined)	2.32
O=c1nc(/C=C/c2cccc(Oc3ccccc3)c2)cc(C(F)(F)F)[nH]1	1.74
CN(C)c1c(F)cc(C(=O)Nc2cc(C(F)(F)F)cc(C(F)(F)F)c2)cc1F	12.4
Cc1ccc(-n2c(C)c3c(C)nnc(C)c3c2C)cc1N	-1.36
O=C(CSc1nnc2sc3ccccc3n12)N1CCN(c2ccccc2)CC1	3.69*
O=C(O)c1ccc(Oc2cc(Cl)cc(Cl)c2)o1	-0.21
SMILES	Dicer processing
CCOC(=O)CNC(=O)c1c(F)cccc1F	0.49
COC(=O)c1cnn2c(C(F)F)cc(-c3ccc(C)cc3)nc12	-1.49
CSc1ccc(C2C3=C(CC(C)(C)CC3=O)Nc3cc4c(cc32)OCO4)cc1 (centres undefined)	5.11*
O=C(NCCNc1ncc(Cl)cc1C(F)(F)F)C(F)(F)Sc1ccccc1	2.06
Cn1cnc([N+](=O)[O-])c1Sc1ncnc2nc[nH]c12	-0.54
N#CC(=Nc1ccc(F)cc1F)C1=C(O)c2ccccc2C1=O	-3.16
Cc1cccn2cc(-c3cccc(NS(=O)(=O)c4ccc(Br)cc4)c3)nc12	4.06*
Cc1cc(C)c(C)c(S(=O)(=O)Nc2ccc3oc(=O)sc3c2)c1C	4.27*
COC(=O)C1=C(C)NC2=C(C(=O)CC(c3ccc(OC)c(OC)c3)C2)C1c1ccc(SC)cc1 (centres undefined)	1.16
Cc1nc(-c2ccc(NS(=O)(=O)c3ccc(Cl)cc3)cc2)cs1	5.93*
O=S(=O)(c1ccccc1)c1ccc(S(=O)(=O)N2CCN(C3c4ccccc4-c4ccccc43)CC2)s1	3.36*
Clc1ccc(-c2nn3c(-c4ccccc4)nnc3s2)cc1	3.09*
Oc1ccc(/C=N/NC(=S)NC2CC3CCC2C3)cc1 (centres undefined)	24.2*
COC(=O)c1sc(SC)c(-c2ccn(S(=O)(=O)c3cc(C(F)(F)F)cc(C(F)(F)F)c3)n2)c1C	-1.02
COC(=O)C1=C(C)NC2=C(C(=O)CCC2)C1c1ccc(OC)cc1OC (centres undefined)	-0.77
O=C(O)CC(Sc1nc2sc3c(c2c(=O)[nH]1)CCCC3)C(=O)O (centres undefined)	-0.14
Cn1ncc(Br)c1NC(=O)c1ccc(F)cc1Cl	-6.61
Cn1c2ccccc2c2nnc(SCC(=O)c3ccccc3)nc21	0.57
COCCOC(=O)C1=C(C)NC2=C(C(=O)CC(c3cccs3)C2)C1c1ccc(O)cc1 (centres undefined)	3.04*
CC(C)n1cc(-c2nc(C(C)(C)C)cs2)c(=O)n(Cc2ccccc2)c1=O	2.06
O=c1c2cnn(-c3ccccc3)c2ncn1/N=C/c1ccc(Cl)cc1	0.07
Cn1c(=O)c2c(nc(N/N=C/c3cccc(O)c3)n2Cc2ccccc2Br)n(C)c1=O	3.38*
COc1cccc(Oc2ccc(NC(=O)c3cc4cc(Br)ccc4o3)cn2)c1	3.07*
CCOC(=O)C(NC(=O)c1ccccc1Cl)(Nc1cc(C)ccn1)C(F)(F)F (centres undefined)	-0.24
Cc1cccc2nc(CSc3nncn3-c3ccccc3)cn12	-0.94
SMILES	Dicer processing
O=S(=O)(Nc1ccc2c(c1)OCO2)c1ccc(Cl)cc1	-0.39
COc1cccc(C2Nc3c(C)cc(C)cc3-c3cc(C)nn32)c1O (centres undefined)	0.17
CCN(CC)C(=O)N1c2ccccc2CCc2ccccc21	1.34
COC(=O)[C@H]1[C@H]2C[C@H]3c4[nH]c5ccccc5c4CCN3C[C@H]2CC[C@@H]1O	-0.25
N#Cc1c(=O)[nH]c(O)c2c(=N)oc3ccc(Cl)cc3c12	-0.2
CS/C(Nc1cccnc1)=C(/C#N)c1ccccn1	0.47
Cn1c(=O)c2c(-c3ccccc3)n(C(CO)(CO)CO)cc2n(C)c1=O	0.81
O=c1oc2ccc(NS(=O)(=O)c3ccc(Cl)cc3)cc2s1	9.77*
